# Reference: the OligoGym collection
# Target: OTP
# Experiment: pooled miR-30 sensor sort-seq; sequence = guide strand
# Details: shRNA
row,Sequence,sensor-assay potency score (higher = more potent)
1,TTAAGTTAAAACATATCACAAA,-1.23
2,TTACAAAAGAAAATTTTGCTTA,-0.204
3,TTGGTAGCAATGCTTGTCCTCC,-0.441
4,TTATCTACACAAAACATCCTAT,-0.185
5,TTTATCTACACAAAACATCCTA,0.114
6,TTTCTCTGTACAAAGTTGCAGG,-0.634
7,TTCCTCGTCACATGACTGCTTT,-0.353
8,AACATATCACAAATTGACCAGT,-0.538
9,TTCTACACTCTCACACAGTTGT,0.376
10,TTGACCAGTATGTAACAAGAAT,-1.1

# Target: OXGR1
# Experiment: as above
# Details: shRNA
row,Sequence,sensor-assay potency score (higher = more potent)
1,AATAGTATTGAGTTCATCCGAA,-0.145
2,TGAATGATCACACAGTAGCGGA,-1.12
3,TTCAGCATAATGATGGTGCTGC,0.6
4,TTGCATCTCACTGTTGAGCAGA,-0.0433
5,TAATAGTATTGAGTTCATCCGA,-0.637
6,TACAGGTTGAAATGGAAGCTGA,-0.61
7,TAATTTTCTTTGCTTGCTCAAG,-1.24
8,TTTCTTTGCTTGCTCAAGGTTC,-0.282
9,TTGAAATGGAAGCTGAAGCGGA,0.195
10,TTGAGTTCATCCGAACTGGTGA,0.378
11,TACAACTGCACATCGAGTTTTG,-0.712
12,TTACTTTGCATCTCACTGTTGA,0.106

# Target: OXSR1
# Experiment: as above
# Details: shRNA
row,Sequence,sensor-assay potency score (higher = more potent)
1,TTTCTTTATCTTGAACACCAGT,-0.815
2,TTCATCATCACTCCACTCCCAG,-0.375
3,TATTGATTCTTTCACTCGGGGA,-0.811
4,TCTTGGTTTCTTGTGAACCTGA,-0.403
5,TTGAAGAAATTCTTTATTCTTT,-0.617
6,TATCTGAGCCTTCGACACCAGA,-1.2
7,TTTGATTGCCACTTTCTCCTTT,0.477
8,TAATCTTAGTACTAGACTGATT,-1.17
9,TTTCTTGTGAACCTGATCCTGA,0.134
10,TTTACTAACGGAACTCTGGGGA,0.644
11,TTAATCTTAGTACTAGACTGAT,-0.309
12,TTGTCTGTAAAAACAATCCAAA,-1.04

# Target: P2RX3
# Experiment: as above
# Details: shRNA
row,Sequence,sensor-assay potency score (higher = more potent)
1,TTGAGCAGGATGATGTCACAGA,0.136
2,TTGATGATCCCGATGGTCCAGC,-0.677
3,TTCCACTGTGTCCACCTCCGTG,-1.06
4,TCAGTAACAATCATCTTGGTGA,0.681
5,TTGAACTTGCCAGCATTCCCGT,-1.02
6,TATACCAGCACGTCGAAGCGGA,-0.313
